# Out of some 69,000 compounds screened, about 8,600 (12%) showed an effect of 50% or more. The list comes from a sample in which strong results are over-represented; it also holds similar structures and randomly drawn compounds.
# System: Plasmodium berghei
# Experiment: Screen against P. berghei liver stage (PbLuc), transformed with Luciferase, at 10uM
# Assay type: functional, HepG2
# Conditions: tested at 10 uM
row,Compound,INHIBITION [%]
1,Cc1ccc(N2CC[C@H]3O[C@H](C(=O)N4CCCCO4)CC[C@H]32)nn1,46.4
2,COCC(C)NC(=O)CSc1ccc(F)c(Cl)c1 (stereo not given),46.1
3,O=C(NC1CC(F)(F)C1)[C@]12COC[C@H]1CN(Cc1ccsc1)C2,35.8
4,O=C(c1cc(C2CCCC2)no1)N1CCCCC1,-12.5
5,CC(C)c1ocnc1C(=O)NC1(c2cccc(F)c2)CCOCC1,60.3
6,COc1ccc(NCc2c[nH]nc2-c2cccnc2)cc1,56.8
7,CC(=O)N1CCOC(c2cncc(CCC(N)=O)n2)C1 (stereo not given),10.9
8,COCCc1noc(CN2CCCCC2Cn2nc(C)cc2C)n1 (stereo not given),18.4
9,CN(C)S(=O)(=O)N1CCOCC1CC(=O)NCCOc1ccccc1 (stereo not given),23.5
10,CCc1ncc(CN2CCC(CCc3ccccc3)CC2)cn1,37.8
11,Cc1cc(C)c2nc(CNCCNS(C)(=O)=O)cc(O)c2c1,43.9
12,Cc1c(C(C)Nc2ncnc3sccc23)cnn1C (stereo not given),55.5
13,CC(C)N(C)Cc1cnc2n1CCN(C(=O)Cc1cccs1)C2C (stereo not given),-18.5
14,CN1CCN(Cc2ccccc2CNC(=O)c2cc(Cl)ccc2F)CC1,63.3
15,Cc1nn(C)c(N(C)C)c1CNCc1ccccc1CO,15.3
16,Cc1ccccc1C(CNc1ncnc2c1CCNCC2)N(C)C (stereo not given),-59.8
17,CSCC(CCO)NC(=O)Nc1cccc(Br)c1C (stereo not given),36.8
18,O=C(NCC1CCCO1)c1nc2c(s1)CCCN2CC1CC1 (stereo not given),-14.2
19,CCc1ccc(S(=O)(=O)N2CCCC(c3ncc[nH]3)C2)s1 (stereo not given),81.2
20,Cc1cc(Nc2ccc(F)cn2)cc(C2CCCN2)n1 (stereo not given),34.9
21,Cc1ccc(C(=O)NCCCNS(C)(=O)=O)cc1C,-43.2
22,CCOCC1CN(Cc2csc(C)n2)Cc2nccn2C1 (stereo not given),1.9
23,Cc1noc(C)c1CN1C[C@@H]2C[C@@H](C)O[C@@H]2C1,-10.2
24,O=S(=O)(c1ccccc1)N1CCC2(CCCN2Cc2ccccc2Cl)C1 (stereo not given),60.2

row,Compound,INHIBITION [%]
1,CCn1nccc1CNC(=O)CCC1CCCC1,13
2,OC1(CNCCc2nc3c(s2)CCCC3)CNCCOC1 (stereo not given),-12.1
3,CNc1nc(C(=O)N2CCC3(CCCN(CC4CC4)C3=O)C2)cs1 (stereo not given),21.2
4,CCN1CCn2c(C)cnc2C12CCN(C(=O)Cc1ccccc1)CC2,30.9
5,N#Cc1nccnc1N1CCC(C(O)c2cccs2)CC1 (stereo not given),42.4
6,Cc1c2nnn(CC(=O)N(C)C)c(=O)c2nn1C,69.4
7,C=C(C)COc1cccc(C(=O)NC(C)c2nnn[nH]2)c1 (stereo not given),52.1
8,CCN(CC)C(=O)Nc1ccc(C(=O)N(C)C)c(C)c1,19.7
9,Cc1nn(CCC#N)c(C)c1CCC(=O)N(C)Cc1ccsc1,19.8
10,Cn1cc(-c2cnc(N3CCOCC3)nc2)cc1C(=O)NCCC#N,47.4
11,Cn1nc(C(=O)NC2CC2)cc1NC(=O)C1CC1,75.3
12,O=C1CC2(CCCCN2CC2CC2)CN1c1ccccc1 (stereo not given),-31.4
13,Cc1cc(N)cc(C2CN(Cc3cc[nH]n3)CCO2)n1 (stereo not given),0.301
14,CCOC(=O)CN(C)Cc1cnc(C)s1,8.38
15,Cc1nc2c(C)cccc2cc1C(=O)N1CCC2(CCNCC2)CC1,47.7
16,Cn1nc(C2CCNC2)c2c(C(=O)NCC(F)(F)F)cc(C3CC3)nc21 (stereo not given),47.4
17,Cc1ccc2c(c1)OC(C)CN2C(=O)c1c[nH]c(C)cc1=O (stereo not given),26.9
18,Cc1ccc(CN2CCc3[nH]nc(C(=O)N4CCNC(=O)C4)c3C2)s1,18.7
19,O=C(c1ccccn1)N1C[C@H]2CC[C@@H](C1)N(C(=O)CCc1ccsc1)C2,-16.5
20,CCCc1nc(N2CCCN3CCC[C@H]3C2)c2cnn(C)c2n1,27.7
21,CCN(Cc1cccc(C)c1)Cn1nc(C)c2c(C)onc2c1=O,49.8
22,O=C(NC1CC1)[C@H]1C[C@H]2OCC[C@H]2N(Cc2ccc3ccccc3n2)C1,38.1
23,CC(C)c1nnc2n1CC(CNC/C=C/c1ccccc1)CC2 (stereo not given),51.3
24,Cc1ccc(C(=O)N2CCOCC2C(N)=O)c(F)c1 (stereo not given),54.5

row,Compound,INHIBITION [%]
1,O=C(NCCN1CCCC1)c1nc2c(o1)CN(C(=O)c1cccnc1)C2,-42.8
2,CCN(CC)S(=O)(=O)N(Cc1ccccn1)Cc1ccccc1C,61.3
3,COc1cc(C(=O)Nc2cn[nH]c2)ccc1C,10.45
4,Cc1ccc(CN(C)C(=O)CN2CCCCC2Cn2cncn2)cc1 (stereo not given),74.2
5,Cc1ccc(CN2Cc3nnn(C)c3C(COCc3ccccc3)C2)o1 (stereo not given),28.4
6,Cn1cccc1CN1CCc2c(nc(-c3ccccn3)[nH]c2=O)C1,6.32
7,CSCC(C)(O)CNS(=O)(=O)c1ccc(F)cc1 (stereo not given),12.3
8,CN(CC1CCCCO1)S(=O)(=O)c1cccc(C(=O)N2CCOCC2)c1 (stereo not given),1.19
9,Cc1cccc(-c2ccc(C(=O)NCC3CCCOC3)c(=O)[nH]2)c1 (stereo not given),-24.2
10,CN(CCCNC(=O)C1CCc2cn[nH]c2C1)c1ccccc1 (stereo not given),24.3
11,Cc1n[nH]c2nc(-c3ccccc3O)cc(C(=O)O)c12,7.09
12,Cn1cnnc1SCC(=O)N1C[C@@H]2CC[C@H]1CN(Cc1cccnc1)C2,6.28
13,Cc1cc(O)cc(=O)n1CCCC(=O)Nc1n[nH]c2cc(Br)ccc12,3.93
14,Cc1cc(C)nc(N2CCOC(C)(C(=O)N(C)C)C2)n1 (stereo not given),-11.4
15,Cc1ccc(Oc2ncccc2CNC(=O)NC2CCCCC2)cn1,19.4
16,CC(=O)Nc1ncc(S(=O)(=O)Nc2ccc(F)cc2)s1,-6.32
17,Cc1cnn(CC2CCCN2Cc2cc(=O)n3ccccc3n2)c1 (stereo not given),28.3
18,Cc1ccc(N2CCCN(C(=O)CC3C=CCC3)CC2)nn1 (stereo not given),-0.113
19,NC(=O)C1CCN(C(=O)NC2CCc3cc(Cl)ccc32)CC1 (stereo not given),18.4
20,c1csc(CN2CCO[C@H]3[C@H](OCC4CCCC4)CC[C@@H]32)n1,41.2
21,CC(C)N(CC(N)=O)Cc1csc(-c2ncccn2)n1,-16.8
22,CCC(C)NC(=O)c1cncc(Br)c1 (stereo not given),-76.5

# Reference: ChEMBL document CHEMBL4513216, “Probing the Open Global Health Chemical Diversity Library for Multistage-Active Starting Points for Next-Generation Antimalarials” (ACS Infect Dis, 2020)
